# S2 tox = Viability Counterscreen for Primary qHTS for Inhibitors of ATXN expression; S2 cells (HEK-293 line with an ATXN2-luciferase reporter) viability, CellTiter-Fluor protease fluorescence, 24 h; Potency, µM (highest dose often 56.7 µM), hits mostly cytotoxic; 400,000 compounds, 0.49% hits; AID 651635, 2014; further: nearly all actives have a fitted effect of over 40% in size
# TGFb inhibitor = qHTS for Inhibitors of TGF-b; AID 588855, 2011; HepG2 CAGA-GFP TGF-b/SMAD3 reporter, GFP fluorescence, 18 h; TGF-beta stimulated, 500 pg/mL final; 410,000 compounds, 1.2% hits; Potency, µM (doses to about 46.1 µM), inactives show top-dose activity, negative = inhibition, actives largely listed as inhibitors; further: on the % scale 0 is the no-effect control and ±100 the full control effect; nearly all actives have a fitted effect of over 65% in size
#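 Cell-based qHTS in HEPG2 carrying a CAGA-GFP Smad reporter; compounds added before 500 pg/mL final TGF-beta, 18 h incubation at 37 degrees C, GFP fluorescence quantified per cell by imaging cytometry.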
# HepG2 tox = qHTS for Inhibitors of TGF-b: Cytotox Counterscreen | HepG2 CAGA-GFP viability, ATP luminescence, 18 h | Potency, µM (doses to about 46.1 µM), inactives show at the top dose activity change, negative = cytotoxicity, actives largely listed as cytotoxic | 410,000 compounds, 0.76% hits | AID 588856, 2011
#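 CellTiter-Glo luminescence gave cytotoxicity after 18 hours at 37 degrees C. The cells were HepG2 CAGA-GFP in 1% FBS DMEM, stimulated with 500 pg/mL TGF-beta after compound addition. %Activity was normalised to no-cell wells (complete cell-killing) and DMSO (no toxicity), and curves were fitted and classified.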
# 12-LOX inh = Primary qHTS assay for inhibitors of human arachidonate 12S-lipoxygenase (ALOX12): Round 2 | purified 12hLO, xylenol orange hydroperoxide absorbance | Potency, µM (doses to about 108 µM), for the others: at the top dose activity change, negative = inhibition, usual class: inhibitors | 580,000 compounds, 1.1% hits | AID 1671190, 2021; further: on the % scale 0 is the no-effect control and ±100 the full control effect
# Target sequence (P18054 whole entry, looked up): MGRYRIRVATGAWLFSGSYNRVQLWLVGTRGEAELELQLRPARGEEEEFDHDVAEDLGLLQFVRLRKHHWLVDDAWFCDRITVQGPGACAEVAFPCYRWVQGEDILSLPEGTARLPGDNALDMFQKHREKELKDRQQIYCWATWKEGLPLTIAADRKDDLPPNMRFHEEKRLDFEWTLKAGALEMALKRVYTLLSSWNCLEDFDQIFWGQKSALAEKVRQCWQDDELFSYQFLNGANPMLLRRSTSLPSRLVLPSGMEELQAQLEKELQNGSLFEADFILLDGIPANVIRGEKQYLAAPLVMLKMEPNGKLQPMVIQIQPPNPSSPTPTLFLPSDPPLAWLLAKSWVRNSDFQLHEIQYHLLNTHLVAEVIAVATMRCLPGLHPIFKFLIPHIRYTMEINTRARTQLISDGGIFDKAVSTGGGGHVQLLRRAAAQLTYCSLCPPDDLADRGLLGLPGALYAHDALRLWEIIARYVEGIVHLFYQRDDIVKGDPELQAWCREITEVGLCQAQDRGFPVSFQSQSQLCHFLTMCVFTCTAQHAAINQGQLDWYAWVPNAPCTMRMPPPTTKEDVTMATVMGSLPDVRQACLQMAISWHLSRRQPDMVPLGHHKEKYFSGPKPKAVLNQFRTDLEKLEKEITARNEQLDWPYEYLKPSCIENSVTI
#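 Purified human 12hLO at 150 nM in 25 mM Hepes, 0.01% Triton X-100, pH 7.0, preincubated 15 min at room temperature with compound. Reaction started with 40 uM arachidonic acid, 30 min at room temperature. Hydroperoxide measured by Fe-xylenol orange, 573/405 nm absorbance ratio.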
# ATXN2 expr inh = Primary qHTS for Inhibitors of ATXN expression; HEK-293 ATXN2-luciferase reporter, luminescence, 24 h; Potency, µM (series often up to 57 µM), without a hit: at the top dose activity change, negative = inhibition, usual class: inhibitors; 360,000 compounds, 0.72% hits; further: on the % scale 0 is the no-effect control and ±100 the full control effect; nearly all actives have a fitted effect of over 55% in size
#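 ATXN2-luciferase reporter cells (luciferase flanked by upstream and downstream ATXN2 gene portions) were treated 24 h at 37 °C with compounds at up to 57 uM. SteadyGlo luminescence gave expression; GF-AFC fluorescence gave viability.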
# * = called active by the depositor; i = inactive; ? = inconclusive; . = no result given; ! = not active in a repeat; [ ] = remark or other dose. This is a sample that favours compounds with a hit; in the whole collection about 2.7% have one here. The call rests on the fitted dose curve; in most records, active means well fitted curve in the direction sought with a large enough effect; inconclusive means small, poorly fitted or top-dose-only effect, or another doubt; inactive means no such curve, though single readings can be large; an effect the other way counts as inactive or inconclusive. Potency means the concentration at half of the fitted maximal effect.
SMILES,S2 tox,TGFb inhibitor,HepG2 tox,12-LOX inh,ATXN2 expr inh
O=C(Nc1ccc(F)cc1F)c1cc(-c2ccco2)nc2ccccc12,i,-23%,2%,10µM*!,-6%
CC(=O)NC(c1cccc([N+](=O)[O-])c1)c1ccc2cccnc2c1O (centres undefined),?,?,-20%,11%,3.2µM*
CC(C)c1ccc(-c2nonc2NC(=O)c2cc(=O)c3ccccc3o2)cc1,.,.,.,-17%,.
COC(=O)c1ccc2c(c1)C(C)(C)C(/C=C/c1ccccc1O)=[N+]2C,7.9µM*,?,6.3µM*,?,3.5µM*
CCCCn1c(=N)n(CCOc2ccccc2OC)c2ccccc21,.,10µM*,-59%,-23%,.
Cc1csc(NC(=O)CCc2ccc(S(N)(=O)=O)cc2)n1,.,.,.,-3%,.
S=C(NCCc1ccccc1)Nc1ccc(Sc2ccc(Br)cc2)cc1,.,.,.,35µM*,.
CCCn1nc(C(=O)NCC(C2CC2)N(C)C)c2ccccc2c1=O (centres undefined),.,.,.,-5%,.
c1ccc(OCCCCN2CCC(c3nc4ccccc4s3)CC2)cc1,.,.,.,0.89µM*,.
O=C(CCC(=O)c1ccc2c(c1)CCC2)NC1CCCCC1,.,.,.,-6%,.
Cc1c(CCOC(=O)C2C3CC4CC(C3)CC2C4)sc[n+]1CC(=O)c1ccc(Br)cc1 (centres undefined),.,?,-107%,40µM*!,-33%
CN(Cc1ccco1)C(=O)c1n[nH]c(=O)c2ccccc12,.,.,.,12%,.
O=C(/C=C/c1ccco1)OCc1nnc(-c2ccc(Cl)cc2)o1,i,-1%,2%,45µM*,-10%
COc1ccc2[nH]cc(C3CC(=O)Oc4c3c(=O)n(C)c3ccccc43)c2c1 (centres undefined),.,.,.,10%,.
Cc1ccc(C)c(NC(=O)CN(C)C(=O)COc2cccc(F)c2)c1,.,.,.,-3%,.
Cc1oc(-c2cccc(F)c2)nc1CN1CCCN(C(=O)c2ccco2)CC1,i,-12%,-5%,?,-12%
CC1CCCC(NC(=O)c2ccc(NC(=O)CC#N)cc2)C1C (centres undefined),.,.,.,3%,.
COc1ccc(/C=C2/CCn3c2nc2cc(Cl)ccc2c3=O)cc1O,.,.,.,1.8µM*,.
CC(C)c1ccc(NC(=O)CSc2nc3c(-c4ccccc4)c[nH]c3c(=O)n2C)cc1,.,.,.,31%,.
COc1ccc2nc(-c3ccc4c(c3)OCO4)cc(C(=O)NCCN3CCOCC3)c2c1,.,.,.,40µM*,.
Cc1cc(N/N=C/c2ccc3c(c2)OCO3)nc2ccccc12,i,-8%,20µM*,?,-11%
CC1CCC2(CCc3cc4c5c(c(=O)oc4cc3O2)CCCC5)CC1 (centres undefined),.,.,.,-24%,.
O=[N+]([O-])c1cccnc1S(=O)(=O)c1ccccc1,?,11µM*,3.5µM*,0%,-31%
Cc1cccc2sc(NC(=O)CCNS(=O)(=O)c3cccc4nonc34)nc12,i,?,20µM*,-13%,-4%
COc1ccc(C(=O)NC(=S)Nc2cccc3cc(O)ccc23)cc1OC,i,-12%,-1%,10µM*,5%
SMILES,S2 tox,TGFb inhibitor,HepG2 tox,12-LOX inh,ATXN2 expr inh
CC[C@@]1(O)C(=O)OCc2c1cc1n(c2=O)Cc2c-1nc1ccccc1c2/C=N/OC(C)(C)C,i,.,.,-11%[22.9 µM],0.0005µM*
Cc1cccc2c(C(=O)NCc3cccs3)cc(-c3cccnc3)nc12,.,.,.,0%,.
CCOC(=O)c1sc(NC(=S)NC(=O)C23CC4CC(CC(C4)C2)C3)cc1C,i,3%,2%,35µM*,10%
COc1cccc(CN(C)CC(=O)Nc2cccc3ccccc23)c1,i,-3%,-9%,?,-16%
Cc1ccc(OCc2ccc(-c3nc(C#N)c(NCc4ccccc4Cl)o3)o2)cc1,20µM*,?,-62%,?,?
COc1ccc(CNC(=O)c2ccc3c(c2)NC(=O)CCS3)cc1OC,.,.,.,-25%,.
O=C(C[n+]1ccccc1)c1ccc(-c2ccccc2)cc1,i,-17%,-11%,-1%,?
CCCCN(CCCC)C(=S)NC(=O)C(C)(C)C,i,?,-24%,-9%,-13%
Cc1cccc(Oc2coc3cc(OCC(=O)OC4CCCCC4)ccc3c2=O)c1,.,.,.,-6%,.
O=C(CN1CCCC1)N/N=C/c1c(O)ccc2ccccc12,?,-17%,-35%,-1%,2.8µM*
COc1cc2c3nnc(-c4ccc(F)cc4)c-3cn(Cc3ccc(C)cc3)c2cc1OC,i,51%,11µM*,-21%,18µM*
CCCCCc1c2c(cc(O)c1C(=O)O)OC(=O)c1cc(C(=O)CCCC)c(OC)cc1O2,i,?,-60%,?,?
Cc1ccc(C)c(OCCN)c1,.,.,.,15%,.
CN1C2CCC1/C(=C\c1ccccc1)C(=O)/C2=C\c1ccccc1,?,0%,-25%,-3%,25µM*
CN1C=C/C(=C\c2cc[n+](C)c3ccccc23)c2ccccc21,?,?,-49%,?,8.4µM*
COc1ccc2[nH]cc(CCNc3ccnc(-c4cccc(NS(C)(=O)=O)c4)n3)c2c1,.,.,.,40µM*,.
COc1ccc(/C=C/C(=O)c2ccc(C(=O)/C=C/c3ccc(OC)c(OC)c3)cc2)cc1OC,i,-19%,-19%,0%,?
COc1ccc(N2CCN(C3CCCN(C/C=C/c4ccccc4OC)C3)CC2)cc1 (centres undefined),.,.,.,31%,.
O=C1CC(O)(C(F)(F)F)Oc2c1ccc1ccccc21 (centres undefined),i,16µM*,10µM*,-13%,-12%
N#Cc1c(-c2ccc(Cl)cc2Cl)csc1N,.,.,.,20µM*,.

# Screening data from PubChem.
